# Hsp90 Hop PPI: changes Hsp90-Hop TPR2A binding signal, up or down; AlphaScreen TPR2A-His6 binding biotin-Hsp90 C-terminal peptide; Potency, µM (doses to about 57 µM), for the others: top-dose activity change, negative = inhibition; 0.44% of 71,000 active; AID 595; active = well fitted curve in either direction with a large enough effect; inconclusive = small, poorly fitted or top-dose-only effect, or another doubt
# ERK AVP block: blocks ERK signaling stimulated by vasopressin; HEK293-V1b, vasopressin-stimulated pERK AlphaScreen; Potency, µM (top dose mostly 57.5 µM), inactives show at the highest dose activity, negative = inhibition, hits mostly inhibitors; 0.99% of 72,000 active; AID 995; note: nearly all actives have a fitted effect of over 55% in size
#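 Overnight-seeded V1b-HEK293 cells in 1% FBS got compound, then vasopressin (25 nM final, 5 min, 37C), then lysis buffer. AlphaScreen detection of phospho-ERK; activity normalized to basal and full-stimulation controls.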
# Tau filament bind: binds recombinant human tau filaments; recombinant tau filaments, thioflavin S fluorescence, 15 h; filaments grown with octadecylsulfate alongside compound; Potency, µM (series often up to 57.1 µM), inactives show at the highest dose activity change, negative = inhibition; 2% of 71,000 active; AID 596;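 note: actives lower thioflavin S fluorescence by blocking filaments or displacing dye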
#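 Assay mix: 1 uM His-tagged tau, 30 uM sodium octadecylsulfate, thioflavine S dye in HEPES/NaCl/DTT buffer. Compound is added prior to the inducer. Fluorescence after 15 h at 37 C.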
# FLuc inh: firefly luciferase inhibition | P08659 | purified firefly luciferase, luminescence, 8 min | Potency, µM (highest dose often 57.1 µM), for the others: at the highest dose activity change, negative = inhibition, most hits filed as inhibitors | 2.2% of 72,000 active | AID 411; note: nearly all actives have a fitted effect of over 40% in size
#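 Titration-based qHTS; buffer 50 mM imidazole pH 7.2, 50 mM KCl, 7 mM MgCl2, 10 uM ATP, 0.01% Tween 20, 0.05% BSA; luciferase/luciferin detector mix added after compound; 8 min, ambient; luminescence.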
# ALOX15 inhib: inhibitors of human 15-lipoxygenase (ALOX15); P16050; AID 887; Potency, µM (doses to about 57.1 µM), inactives show top-dose activity change, negative = inhibition, usual class: inhibitors; 1.4% of 74,000 active; purified 15hLO-1, xylenol orange hydroperoxide absorbance; note: nearly all actives have a fitted effect of over 55% in size
# Target sequence (P16050 whole entry, looked up): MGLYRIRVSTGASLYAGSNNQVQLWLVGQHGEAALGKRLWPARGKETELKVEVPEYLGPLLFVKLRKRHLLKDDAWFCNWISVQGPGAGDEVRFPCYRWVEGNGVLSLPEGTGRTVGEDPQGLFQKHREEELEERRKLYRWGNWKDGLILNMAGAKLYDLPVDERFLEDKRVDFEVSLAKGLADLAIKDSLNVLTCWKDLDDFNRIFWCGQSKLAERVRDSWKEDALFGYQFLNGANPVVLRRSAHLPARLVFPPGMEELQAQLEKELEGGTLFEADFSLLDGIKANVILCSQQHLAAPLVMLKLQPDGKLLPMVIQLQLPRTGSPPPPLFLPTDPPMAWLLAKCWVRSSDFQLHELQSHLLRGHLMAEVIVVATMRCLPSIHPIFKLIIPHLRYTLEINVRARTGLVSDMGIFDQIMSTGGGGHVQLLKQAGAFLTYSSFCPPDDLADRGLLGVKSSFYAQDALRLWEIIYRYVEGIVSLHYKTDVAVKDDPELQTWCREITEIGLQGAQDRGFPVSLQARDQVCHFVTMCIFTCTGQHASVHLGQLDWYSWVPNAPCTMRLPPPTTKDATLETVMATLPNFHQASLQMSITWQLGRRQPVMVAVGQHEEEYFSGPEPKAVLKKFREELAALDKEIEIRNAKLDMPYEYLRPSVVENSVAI
#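 Purified human 15hLO-1 (40 nM) in 25 mM Hepes pH 7.5, 0.01% Triton X-100, preincubated 15 min RT with compound, then 50 uM arachidonic acid for 6 min. Hydroperoxide read by ferrous/xylenol orange, 30 min; 573/405 nm absorbance ratio gave progress.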
# Bst PK mod: alters activity of Bacillus stearothermophilus pyruvate kinase | purified pyruvate kinase, luminescence ATP production; ribose 5-phosphate activator present at AC10 | AID 361 | Potency, µM | 1.2% of 51,000 active; in the data active = potency below about 11 µM; inconclusive = mostly about 12 µM to 25 µM;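 the screen sought inhibitors and activators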;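 note: scaled between full activation by ribose 5 phosphate and full inhibition by luteolin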
# An asterisk follows results filed as active; i = inactive; ? = inconclusive; / = no result given; ! = a repeat was not active; [ ] = another dose, or the depositor's remark. A selection: hits, their analogues and other compounds. The true share with any hit is near 6.1%. Unless noted, calls come from the whole dose curve; as a rule, active = well fitted curve in the direction sought with a large enough effect; inconclusive = small, poorly fitted or top-dose-only effect, or another doubt; inactive = no such curve, though single readings can be large; an effect the other way counts as inactive or inconclusive. Unless noted, % is set by controls: 0 for no effect and ±100 for the full control effect; potency is the fitted concentration of half-maximal effect.
SMILES,Hsp90 Hop PPI,ERK AVP block,Tau filament bind,FLuc inh,ALOX15 inhib,Bst PK mod
Cc1c2cnccc2c(C)c2c1c1ccccc1n2CCOC(=O)c1ccccc1,10.3%[11 µM],-3.5%[11.5 µM],15.4%[11.4 µM],1.3%[11.4 µM],7.5%[11.4 µM],/
O=C1c2oc3ccccc3c(=O)c2C(c2cccnc2)N1Cc1ccco1 (stereo not given),-2.8%,-28.5%,78.3%,3.16µM*,-10.5%,>57
COc1ccc(-c2cc(C(N)=O)nc(N3CCCCCC3)n2)cc1,-5.3%,-23.5%,5.0%,7.94µM*,-16.8%,?
COCCn1c(C)cc(C(=O)COC(=O)c2n[nH]c3ccccc23)c1C,-12.9%,?,37.8%,1.26µM*,-7.1%,1.4*
CC(C)Oc1cc(O)c2c(=O)c(-c3ccc(O)cc3)coc2c1,-8.0%,-12.5%,34.1%,12.6µM*,-21.5%,/
Cc1ccc(Nc2nc(CSc3nnnn3C)cs2)cc1,-6.5%,16.2%,15.8µM*,12.6µM*,-13.1%,?
Oc1c(Cl)cc(Cl)cc1Sc1cc(Cl)cc(Cl)c1O,-0.9%,?,?,1.3%[25.5 µM],15.8µM*,>25.6
O=C(NCc1cccnc1)c1ccc(COc2ccccc2Br)o1,?,-15.7%,9.0%,-6.2%,-8.1%,>57
O=C1COc2ccc(C(=O)COC(=O)C3CCN(S(=O)(=O)c4cccs4)CC3)cc2N1,-0.7%,-18.9%,-23.7%,-1.0%,-11.4%,>57
O=C(O)c1cnn2c(C(F)(F)F)cc(-c3ccco3)nc12,/,/,/,0.4%[25.5 µM],/,>25.6
COc1ccc([C@@H]2CC(=O)c3c(O)cc(O[C@@H]4O[C@@H](CO[C@@H]5O[C@@H](C)[C@@H](O)[C@@H](O)[C@H]5O)[C@@H](O)[C@@H](O)[C@H]4O)cc3O2)cc1O,-2.8%,/,151.5%,1.4%[11.4 µM],/,/
COc1cc(OC)c(C2CC(=O)N3CN(c4ccc(C)cc4)CSC3=C2C#N)cc1OC (stereo not given),-12.8%,-21.3%,-10.0%,-19.3%,?,>57
C[n+]1cc2c3c(ccc2c2ccc4cc5c(cc4c21)OCO5)OCO3,-7.0%[26 µM],25.1µM*!,?,12.6µM*,10µM*,/
COc1ccc(C(c2sc3ncnn3c2O)N2CCN(c3ccccc3F)CC2)cc1OC (stereo not given),-7.2%,/,-6.6%,10µM*,0.0%,/
Cc1ccc(-c2nnc3n2N=C(c2ccccc2)CS3)cc1,-0.3%,/,30.8%,-1.2%,3.0%,/
COc1ccccc1N1CCN(S(=O)(=O)c2ccccc2)CC1,0.2%,-1.5%,-13.0%,-0.4%,3.3%,?
COc1ccccc1-c1nc(NC2CC2)c2ccccc2n1,-5.4%,12.3%,15.8µM*,1.0%[2.29 µM],-17.2%,/
Cc1cccc(Nc2n[nH]c(=S)s2)c1C,-8.6%,-5.9%,3.9%,-4.5%,10µM*,>57
C(=C\c1ccccc1)/CN1CCN(c2ncnc3c2oc2ccccc23)CC1,0.3%,-29.9%,10.8%,12.6µM*,-13.0%,i
O=C(Nc1cccc2cccnc12)c1ccc(Br)o1,3.6%,12.2%,3.3%,-11.3%,-9.0%,>57
COc1cc2cc(CN(Cc3nnnn3Cc3ccco3)C3CCCCC3)c(=O)[nH]c2cc1OC,?,-14.5%,329.1%,-5.3%,12.6µM*,>57
CN(C)CC(=O)N1c2ccccc2CCc2ccc(NC(=O)c3ccc(N)cc3)cc21,-16.7%,11.8%,15.8µM*,-20.8%,-5.9%,>57
N#Cc1sc2nc(-c3ccccc3)cc(-c3ccco3)c2c1N,-17.9%,-24.2%,2.51µM*,-9.7%,3.98µM*,?
O=C(O)CCN1C(=S)CSC1=S,-2.2%[11 µM],-8.3%[11.5 µM],5.1%[11.4 µM],-1.9%[11.4 µM],-9.2%[11.4 µM],/
O=C(C[C@@H](c1ccccc1)N1CCCCC1)c1ccccc1,-0.8%[11 µM],30.7%[11.5 µM],-1.5%[11.4 µM],-20.7%[11.4 µM],5.0%[11.4 µM],/
SMILES,Hsp90 Hop PPI,ERK AVP block,Tau filament bind,FLuc inh,ALOX15 inhib,Bst PK mod
CCN(CC)Cc1ccc(Nc2ccnc3cc(Cl)ccc23)cc1O,/,0.5%,/,/,-3.1%,/
Clc1ccccc1C(c1ccccc1)(c1ccccc1)n1ccnc1,-13.9%[26 µM],25.1µM*!,14.6%[25.6 µM],4.8%[25.5 µM],-24.0%,/
O=C(COc1ccc2oc(-c3ccccc3)cc(=O)c2c1)NCc1ccco1,-3.1%,-7.2%,99.4%,7.94µM*,?,4.1*
C=CCNc1ncnc2c1cnn2-c1ccc(OC)cc1,/,/,/,/,-3.9%,/
O=c1c(-c2ccc(F)cc2)nc2cnc(Oc3cccc(Cl)c3)nc2n1C[C@H]1CCCO1,7.3%,-15.7%,?,-0.8%[11.4 µM],1.5%,/
CC(CCC(=O)O)(c1cc(Br)c(O)c(Br)c1)c1cc(Br)c(O)c(Br)c1,-1.8%[11 µM],-4.4%[11.5 µM],2.4%[11.4 µM],3.5%[11.4 µM],-8.8%[11.4 µM],/
Cc1ccc2ccc3cccc4ccc1c2c34,39.8µM*,20.8%,16.5%,/,-4.7%,/
Cn1nnc2cc(C(=O)Nc3cccnc3)ccc21,?,30.0%,-2.2%,1.5%,0.4%,>57
CC(C)=CCC/C(C)=C/CO/N=C1/C[C@@H](O)[C@@H](O)[C@@H]2[C@@H]3C(=O)N(Cc4ccc5c(c4)OCO5)C(=O)[C@H]3CC[C@@H]12,/,-6.9%[11.5 µM],/,-0.5%[11.4 µM],-8.3%[11.4 µM],/
CCCCNc1nc(C)nc2c1nc(-c1ccccc1)n2CCCN(CC)CC,-2.9%,-17.2%,6.1%,/,-0.8%,/
O=[N+]([O-])c1ccc2c(c1)c(S(=O)(=O)O)cc1nonc12,-3.8%[11 µM],29.2%[11.5 µM],5.8%[11.4 µM],-0.4%[11.4 µM],12.9%[11.4 µM],/
Cc1ccc(C(=O)CSc2nnc(COc3cccc4cccnc34)o2)cc1,0.8%,?,10.6%,-7.5%,5.6%,>57
Oc1ccccc1C1=Nc2nc3ccccc3n2C(c2ccccc2)C1 (stereo not given),-21.0%,-14.4%,7.94µM*,?,-18.3%,/
c1csc(-c2nnc3ccccn23)c1,-1.0%,-9.1%,-5.0%,3.4%,2.5%,6.99*
COc1ccccc1CNc1ncncc1-c1ccoc1,?,-39.0%,-7.8%,-1.6%[2.29 µM],10µM*,/
O=C(CNC(=O)c1ccco1)OCC(=O)c1ccc2c(c1)CCCC2,0.2%,-13.5%,-10.7%,2µM*,-13.1%,>57
Cc1ccc2c(c1)cc(C)c1nnc(SCC(=O)NCc3ccco3)n12,-4.1%,-22.1%,13.4%,0.8%,-4.9%,4.16*
Cn1c(NCc2ccco2)nc2ccccc21,-9.8%,?,15.8µM*,0.3%,-27.6%,>57
ClC/C=C/CCl,1.0%,-5.0%,1.8%,/,-5.3%,/
CCn1nc(C(=O)OCC(=O)c2cc(C)n(Cc3cccs3)c2C)c2ccccc2c1=O,0.0%,16.2%,36.7%,-17.4%,-2.0%,/
CCN(Cc1cc(Cl)cc(C)c1O)Cc1c(O)ccc2ccccc12,-1.5%[11 µM],-1.3%[11.5 µM],3.5%[11.4 µM],1.0%[11.4 µM],-2.8%[11.4 µM],/
Cc1ccccc1Cn1cc(NC(=O)c2cc3nc(-c4ccco4)cc(C(F)(F)F)n3n2)cn1,-6.1%,9.9%,3.16µM*,?,?,>57
CCOc1ccc2[nH]c(=O)c(CN(Cc3nnnn3Cc3ccco3)C3CCCCC3)cc2c1,-14.1%,6.2%,-2.4%,-1.9%,3.16µM*,>57
